# In publication PMC8384837, “Expanding the binding specificity for RNA recognition by a PUF domain”:
# Positions count from the first letter of the chain named.
# Assays:
# Experiment in all cases: yeast three-hybrid, YBZ-1, SC-Leu-His + 0.5 mM 3-AT, 4 days
# Settings in all cases: tags: N-Gal4 AD-HA kept; label: inside an RPR1-promoter hybrid RNA with tandem MS2 sites; ssRNA
# PUM1 PUF domain R5-KAL = PUM1 PUF domain R5-KAL (Homo sapiens, UniProt Q14671 828-1176, C1007K;R1008A;Q1011L)
# Summary of the method: (§1)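 Sequencing with Illumina followed PCR amplification of the repeat regions from transformants grown four days on SC-Leu (input) or SC-Leu-His + 0.5 mM 3-AT (selection). The transformants were strain YBZ-1 with a LexA–MS2 coat fusion and a HIS3 reporter, carrying Pumilio-1 PUF domain libraries and matching RNA elements. The interaction score is the log change in variant frequency from input to selection, computed in log2 with a pseudocount of 1 for absent variants.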
# PUM1 PUF domain R5-RFS = PUM1 PUF domain R5-RFS (Homo sapiens, UniProt Q14671 828-1176, C1007R;R1008F;Q1011S)
# Summary of the method: as §1
# PUM1 PUF domain R5-FHG = PUM1 PUF domain R5-FHG (Homo sapiens, UniProt Q14671 828-1176, C1007F;R1008H;Q1011G)
# Summary of the method: as §1
# PUM1 PUF domain R1-NFH = PUM1 PUF domain R1-NFH (Homo sapiens, UniProt Q14671 828-1176, S863N;R864F;Q867H)
# Summary of the method: as §1
# PUM1 PUF domain R1-YIR = PUM1 PUF domain R1-YIR (Homo sapiens, UniProt Q14671 828-1176, S863Y;R864I;Q867R)
# Summary of the method: as §1
# PUM1 PUF domain R7-CWP = PUM1 PUF domain R7-CWP (Homo sapiens, UniProt Q14671 828-1176, S1079C;N1080W;E1083P)
# Summary of the method: as §1
# PUM1 PUF domain R7-RMR = PUM1 PUF domain R7-RMR (Homo sapiens, UniProt Q14671 828-1176, S1079R;N1080M;E1083R)
# Summary of the method: as §1
# PUM1 PUF domain R7-RTC = PUM1 PUF domain R7-RTC (Homo sapiens, UniProt Q14671 828-1176, S1079R;N1080T;E1083C)
# Summary of the method: as §1
# PUM1 PUF domain R5-SEQ = PUM1 PUF domain R5-SEQ (Homo sapiens, UniProt Q14671 828-1176, C1007S;R1008E)
# Summary of the method: as §1
# PUM1 PUF domain R6-RWR = biological target: T1, PUM1 PUF domain R6-RWR (Homo sapiens, UniProt Q14671 828-1176, N1043R;Y1044W;Q1047R)
# T1 sequence: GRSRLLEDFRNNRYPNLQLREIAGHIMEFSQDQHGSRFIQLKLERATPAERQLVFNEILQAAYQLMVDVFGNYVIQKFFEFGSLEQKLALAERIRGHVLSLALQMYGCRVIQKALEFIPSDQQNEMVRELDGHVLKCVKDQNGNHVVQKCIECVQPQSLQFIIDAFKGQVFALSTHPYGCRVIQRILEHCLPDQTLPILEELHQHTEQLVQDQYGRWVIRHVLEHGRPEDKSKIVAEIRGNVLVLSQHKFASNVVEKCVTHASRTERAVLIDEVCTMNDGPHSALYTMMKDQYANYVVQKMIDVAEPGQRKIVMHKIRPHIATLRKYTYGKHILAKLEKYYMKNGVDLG
# Summary of the method: as §1
# PUM1 PUF domain R3-PRE = PUM1 PUF domain R3-PRE (Homo sapiens, UniProt Q14671 828-1176, C935P;Q939E)
# Summary of the method: as §1
# PUM1 PUF domain R3-GHG = PUM1 PUF domain R3-GHG (Homo sapiens, UniProt Q14671 828-1176, C935G;R936H;Q939G)
# Summary of the method: as §1
# PUM1 PUF domain R2-VYP = PUM1 PUF domain R2-VYP (Homo sapiens, UniProt Q14671 828-1176, N899V;Q903P)
# Summary of the method: as §1
# PUM1 PUF domain R6-KWV = biological target: T2, PUM1 PUF domain R6-KWV (Homo sapiens, UniProt Q14671 828-1176, N1043K;Y1044W;Q1047V)
# T2 sequence: T1 sequence with R216K, R220V
# Summary of the method: as §1
# PUM1 PUF domain R6-HFT = biological target: T3, PUM1 PUF domain R6-HFT (Homo sapiens, UniProt Q14671 828-1176, N1043H;Y1044F;Q1047T)
# T3 sequence: T1 sequence with R216H, W217F, R220T
# Summary of the method: as §1
# PUM1 PUF domain R5-NIA = PUM1 PUF domain R5-NIA (Homo sapiens, UniProt Q14671 828-1176, C1007N;R1008I;Q1011A)
# Summary of the method: as §1
# PUM1 PUF domain R4-FNL = PUM1 PUF domain R4-FNL (Homo sapiens, UniProt Q14671 828-1176, N971F;H972N;Q975L)
# Summary of the method: as §1
# PUM1 PUF domain R4-AWP = PUM1 PUF domain R4-AWP (Homo sapiens, UniProt Q14671 828-1176, N971A;H972W;Q975P)
# Summary of the method: as §1
# PUM1 PUF domain R8-LHK = PUM1 PUF domain R8-LHK (Homo sapiens, UniProt Q14671 828-1176, N1122L;Y1123H;Q1126K)
# Summary of the method: as §1
# PUM1 PUF domain R1-KQR = PUM1 PUF domain R1-KQR (Homo sapiens, UniProt Q14671 828-1176, S863K;R864Q;Q867R)
# Summary of the method: as §1
sequence,measurement,setting,value
GGCUAGAACUAGUGGAUCCCCCGGCGCCCGGCGGCUCGAGCCCGGGUAAGUGUCAAUAGUCUGCAUGCCGCCGGGCGCCAUGCCUGCAGGUCGACUCUAGAAAACAUG,binding signal,PUM1 PUF domain R5-KAL,3.48 log2 enrichment (interaction score)
same,binding signal,PUM1 PUF domain R5-RFS,5.34 log2 enrichment (interaction score)
same,binding signal,PUM1 PUF domain R5-FHG,2.68 log2 enrichment (interaction score)
GGCUAGAACUAGUGGAUCCCCCGGCGCCCGGCGGCUCGAGCCCGGGUAAGUGUAAAUUGUCUGCAUGCCGCCGGGCGCCAUGCCUGCAGGUCGACUCUAGAAAACAUG,binding signal,PUM1 PUF domain R1-NFH,3.4 log2 enrichment (interaction score)
same,binding signal,PUM1 PUF domain R1-YIR,4.41 log2 enrichment (interaction score)
GGCUAGAACUAGUGGAUCCCCCGGCGCCCGGCGGCUCGAGCCCGGGUAAGUUUAAAUAGUCUGCAUGCCGCCGGGCGCCAUGCCUGCAGGUCGACUCUAGAAAACAUG,binding signal,PUM1 PUF domain R7-CWP,4.38 log2 enrichment (interaction score)
same,binding signal,PUM1 PUF domain R7-RMR,4.78 log2 enrichment (interaction score)
same,binding signal,PUM1 PUF domain R7-RTC,3.51 log2 enrichment (interaction score)
GGCUAGAACUAGUGGAUCCCCCGGCGCCCGGCGGCUCGAGCCCGGGUAAGUGUGAAUAGUCUGCAUGCCGCCGGGCGCCAUGCCUGCAGGUCGACUCUAGAAAACAUG,binding signal,PUM1 PUF domain R5-SEQ,3.78 log2 enrichment (interaction score)
same,binding signal,PUM1 PUF domain R5-RFS,1.78 log2 enrichment (interaction score)
GGCUAGAACUAGUGGAUCCCCCGGCGCCCGGCGGCUCGAGCCCGGGUAAGUCUAAAUAGUCUGCAUGCCGCCGGGCGCCAUGCCUGCAGGUCGACUCUAGAAAACAUG,binding signal,PUM1 PUF domain R7-RMR,2.46 log2 enrichment (interaction score)
GGCUAGAACUAGUGGAUCCCCCGGCGCCCGGCGGCUCGAGCCCGGGUAAGUGCAAAUAGUCUGCAUGCCGCCGGGCGCCAUGCCUGCAGGUCGACUCUAGAAAACAUG,binding signal,PUM1 PUF domain R6-RWR,1.4 log2 enrichment (interaction score)
GGCUAGAACUAGUGGAUCCCCCGGCGCCCGGCGGCUCGAGCCCGGGUAAGUGAAAAUAGUCUGCAUGCCGCCGGGCGCCAUGCCUGCAGGUCGACUCUAGAAAACAUG,binding signal,PUM1 PUF domain R6-RWR,4.83 log2 enrichment (interaction score)
GGCUAGAACUAGUGGAUCCCCCGGCGCCCGGCGGCUCGAGCCCGGGUAAGUGUAAGUAGUCUGCAUGCCGCCGGGCGCCAUGCCUGCAGGUCGACUCUAGAAAACAUG,binding signal,PUM1 PUF domain R3-PRE,4.92 log2 enrichment (interaction score)
same,binding signal,PUM1 PUF domain R3-GHG,1.95 log2 enrichment (interaction score)
GGCUAGAACUAGUGGAUCCCCCGGCGCCCGGCGGCUCGAGCCCGGGUAAGUGUAAAAAGUCUGCAUGCCGCCGGGCGCCAUGCCUGCAGGUCGACUCUAGAAAACAUG,binding signal,PUM1 PUF domain R2-VYP,3.97 log2 enrichment (interaction score)
GGCUAGAACUAGUGGAUCCCCCGGCGCCCGGCGGCUCGAGCCCGGGUAAGUGUAAAUAGUCUGCAUGCCGCCGGGCGCCAUGCCUGCAGGUCGACUCUAGAAAACAUG,binding signal,PUM1 PUF domain R3-PRE,3.66 log2 enrichment (interaction score)
same,binding signal,PUM1 PUF domain R3-GHG,3.44 log2 enrichment (interaction score)
same,binding signal,PUM1 PUF domain R6-RWR,6.07 log2 enrichment (interaction score)
same,binding signal,PUM1 PUF domain R5-RFS,2.61 log2 enrichment (interaction score)
same,binding signal,PUM1 PUF domain R1-YIR,3.77 log2 enrichment (interaction score)
same,binding signal,PUM1 PUF domain R6-KWV,6.02 log2 enrichment (interaction score)
same,binding signal,PUM1 PUF domain R6-HFT,3.78 log2 enrichment (interaction score)
GGCUAGAACUAGUGGAUCCCCCGGCGCCCGGCGGCUCGAGCCCGGGUAAGUGUUAAUAGUCUGCAUGCCGCCGGGCGCCAUGCCUGCAGGUCGACUCUAGAAAACAUG,binding signal,PUM1 PUF domain R5-KAL,3.43 log2 enrichment (interaction score)
same,binding signal,PUM1 PUF domain R5-NIA,4.96 log2 enrichment (interaction score)
same,binding signal,PUM1 PUF domain R5-RFS,5.12 log2 enrichment (interaction score)
same,binding signal,PUM1 PUF domain R5-FHG,3.39 log2 enrichment (interaction score)
GGCUAGAACUAGUGGAUCCCCCGGCGCCCGGCGGCUCGAGCCCGGGUAAGUGUAUAUAGUCUGCAUGCCGCCGGGCGCCAUGCCUGCAGGUCGACUCUAGAAAACAUG,binding signal,PUM1 PUF domain R4-FNL,3.56 log2 enrichment (interaction score)
same,binding signal,PUM1 PUF domain R4-AWP,6.43 log2 enrichment (interaction score)
GGCUAGAACUAGUGGAUCCCCCGGCGCCCGGCGGCUCGAGCCCGGGUAAGUGUACAUAGUCUGCAUGCCGCCGGGCGCCAUGCCUGCAGGUCGACUCUAGAAAACAUG,binding signal,PUM1 PUF domain R4-FNL,1.89 log2 enrichment (interaction score)
same,binding signal,PUM1 PUF domain R4-AWP,5.02 log2 enrichment (interaction score)
GGCUAGAACUAGUGGAUCCCCCGGCGCCCGGCGGCUCGAGCCCGGGUAAGCGUAAAUAGUCUGCAUGCCGCCGGGCGCCAUGCCUGCAGGUCGACUCUAGAAAACAUG,binding signal,PUM1 PUF domain R8-LHK,3.29 log2 enrichment (interaction score)
GGCUAGAACUAGUGGAUCCCCCGGCGCCCGGCGGCUCGAGCCCGGGUAAGUGUAAUUAGUCUGCAUGCCGCCGGGCGCCAUGCCUGCAGGUCGACUCUAGAAAACAUG,binding signal,PUM1 PUF domain R3-GHG,1.43 log2 enrichment (interaction score)
GGCUAGAACUAGUGGAUCCCCCGGCGCCCGGCGGCUCGAGCCCGGGUAAGUGUAAAUCGUCUGCAUGCCGCCGGGCGCCAUGCCUGCAGGUCGACUCUAGAAAACAUG,binding signal,PUM1 PUF domain R1-KQR,5.28 log2 enrichment (interaction score)
same,binding signal,PUM1 PUF domain R1-YIR,6.92 log2 enrichment (interaction score)
GGCUAGAACUAGUGGAUCCCCCGGCGCCCGGCGGCUCGAGCCCGGGUAAGUGGAAAUAGUCUGCAUGCCGCCGGGCGCCAUGCCUGCAGGUCGACUCUAGAAAACAUG,binding signal,PUM1 PUF domain R6-RWR,1.16 log2 enrichment (interaction score)
